ERb coact inh: inhibitors of ERβ-SRC1 coactivator interaction, primary screen, biochemical, TR-FRET, ERβ LBD, SRC-1 peptide; TR-FRET ER-beta LBD / SRC1-Cy5 peptide binding; receptor agonist-loaded with 1 µM estradiol; inhibition, % at 25.6 µM; 1.3% of 86,000 active; AID 633, 2007;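 active = compounds whose percent inhibition of the receptor-coactivator binding signal exceeds about 50% in the single-dose screen, limit read from the data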;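 note: 0% = receptor plus peptide wells without compound and 100% = peptide-only wells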
Target sequence (Q92731 whole entry, looked up, the tested form may be a part): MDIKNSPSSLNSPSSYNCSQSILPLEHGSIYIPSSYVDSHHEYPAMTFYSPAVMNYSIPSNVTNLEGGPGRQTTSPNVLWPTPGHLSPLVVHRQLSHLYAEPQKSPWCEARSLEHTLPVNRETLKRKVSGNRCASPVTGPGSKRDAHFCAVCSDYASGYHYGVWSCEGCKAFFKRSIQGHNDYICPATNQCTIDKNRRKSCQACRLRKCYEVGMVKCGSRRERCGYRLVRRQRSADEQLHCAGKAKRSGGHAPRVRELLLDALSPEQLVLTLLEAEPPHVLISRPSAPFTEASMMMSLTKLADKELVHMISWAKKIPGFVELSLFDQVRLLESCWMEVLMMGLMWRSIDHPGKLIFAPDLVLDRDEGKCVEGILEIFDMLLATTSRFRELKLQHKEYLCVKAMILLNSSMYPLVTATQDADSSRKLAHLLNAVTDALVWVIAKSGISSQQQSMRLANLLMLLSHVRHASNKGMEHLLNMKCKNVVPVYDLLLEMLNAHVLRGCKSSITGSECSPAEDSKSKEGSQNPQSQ
ERa coact pot: enhancers of ERα–SRC-1 coactivator binding, primary screen, biochemical, TR-FRET, ERα LBD, low estradiol | Estrogen receptor (Homo sapiens), P03372 | TR-FRET ERalpha-LBD/SRC-Cy5 coactivator binding, 2 h; 100 = basal binding, no effect | coactivator binding (% of control), % at 25.6 µM | 1.3% of 86,000 active | AID 639, 2007; in the data active = activity above about 200%;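 note: binding measured in presence of low estradiol as agonist stimulus; 0% = peptide alone without receptor and 100% = receptor with peptide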
FAK inh: FAK kinase inhibitors, primary screen, biochemical; Focal adhesion kinase 1 (Homo sapiens), Q05397; biochemical FAK kinase activity assay; inhibition, %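 (tested at 7 µM)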; 0.84% of 97,000 active; in the data active = inhibition above about 19%;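 note: 0% = DMSO and 100% = reference compound high control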
Calb biofilm kill: clotrimazole potentiators killing Candida biofilms, primary screen, with clotrimazole, Alamar Blue. inhibition, % at 6 µM. AID 834, 2007. 0.14% of 85,000 active. C. albicans biofilm + clotrimazole;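 active = inhibition above 20%; inactive = inhibition below 20%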;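 note: preformed 24 hr biofilms exposed to compound for 48 hr; 0% = biofilm without compound and 100% = blank killed by clotrimazole plus chlorhexidine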
Smad3 FoxH1 inh: Smad3/FoxH1 peptide binding inhibitors, primary screen, biochemical, TR-FRET; TR-FRET Smad3/Dy647-FoxH1 peptide binding, europium anti-His; Mothers against decapentaplegic homolog 3 (Homo sapiens), P84022; AID 630, 2007; inhibition, % at 25 µM; 0.29% of 88,000 active;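 active = compounds that reduce the energy-transfer binding signal between the protein and its labelled peptide by more than half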;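 note: 0% = Smad3 plus labelled peptide maximal FRET and 100% = peptide-only background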
ERa SRC1 inh: ERα–SRC-1 coactivator interaction inhibitors, primary screen, biochemical, TR-FRET, ERα LBD, estradiol-bound. Estrogen receptor (Homo sapiens), P03372. TR-FRET ER-alpha LBD / SRC-1 peptide. inhibition, % at 25.6 µM. 1.7% of 86,000 active; in the data active = inhibition above about 50%;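 note: 0% = receptor plus peptide control and 100% = peptide only without receptor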
Active calls of the source: *; [ ] = dose if it differs, or a comment. Hits are enriched below; roughly 3.3% of the tested compounds scored in any of these assays.

`CN(C)Cc1c[nH]c2nc[nH]c(=O)c12` gave Smad3 FoxH1 inh 68*.
For O=C1c2cccnc2C(=O)N1Cc1ccc(F)cc1 the results were ERb coact inh 2, ERa coact pot 118, FAK inh 3, Calb biofilm kill 7, Smad3 FoxH1 inh 12 and ERa SRC1 inh 0.
CCn1c(SCC(=O)Nc2ccc3c(c2)oc2ccccc23)nnc1-c1ccc(N)cc1 was read as ERb coact inh 50*[fluorescence artefact?], ERa coact pot 67, FAK inh 5, Calb biofilm kill 10, Smad3 FoxH1 inh -15 and ERa SRC1 inh 74*.
CSc1nc(N)c(C#N)c(-c2ccc(Cl)cc2)c1C#N was read as ERb coact inh 34, ERa coact pot 255*[fluorescence artefact?], FAK inh 1, Calb biofilm kill 2, Smad3 FoxH1 inh -10 and ERa SRC1 inh 42.
For COc1ccc(C(=O)NC(=O)Nc2cc(C)ccn2)cc1 the results were ERb coact inh -20, ERa coact pot 210*, FAK inh 6, Calb biofilm kill 8, Smad3 FoxH1 inh 44 and ERa SRC1 inh 17.
`COc1ccc(OCc2nn3c(-c4ccco4)nnc3s2)cc1` gave ERb coact inh 32, ERa coact pot 99, FAK inh 1, Calb biofilm kill 2, Smad3 FoxH1 inh 8 and ERa SRC1 inh 24.
CCCCOc1ccc(-c2c(C#N)c(N)nc(SCC(N)=O)c2C#N)cc1 was read as ERb coact inh 41, ERa coact pot 271*[fluorescence artefact?], FAK inh 1, Calb biofilm kill 1, Smad3 FoxH1 inh 5 and ERa SRC1 inh 42.
For O=C1c2ccccc2NC(c2ccccc2)N1Cc1ccco1 (centres undefined) the results were ERb coact inh 9, ERa coact pot 83, Calb biofilm kill 37*, Smad3 FoxH1 inh 7 and ERa SRC1 inh 7.
`C=C(C)C(=O)Nc1ccc(OC(F)(F)C(F)F)c(NC(=O)C(=C)C)c1` gave ERb coact inh -14, ERa coact pot 210*, FAK inh -3, Calb biofilm kill 4, Smad3 FoxH1 inh 14 and ERa SRC1 inh -38.
Screening COc1cccc2sc(Nc3nnc(-c4ccc(F)cc4)o3)nc12 returned ERb coact inh 25, ERa coact pot 74, FAK inh 4, Calb biofilm kill 5, Smad3 FoxH1 inh 3 and ERa SRC1 inh 65*.
`CCOC(=O)CN(C(=O)CSc1nnc(CNc2ccc(F)cc2)n1CC)c1ccc(F)cc1` gave ERb coact inh -8, ERa coact pot 223*, FAK inh -2, Calb biofilm kill 2, Smad3 FoxH1 inh 8 and ERa SRC1 inh -3.
Screening CCCCc1cc(=O)oc2cc(OCC(=O)N3CCc4ccccc43)ccc12 returned ERb coact inh 15, ERa coact pot 200*, FAK inh -2, Calb biofilm kill 2, Smad3 FoxH1 inh 8 and ERa SRC1 inh 18.
`C[C@@H](C(=O)O)/C(=C/c1ccc2c(c1)OCO2)C(=O)O` gave Smad3 FoxH1 inh -1.
`COc1cc(NS(=O)(=O)c2ccc(C)cc2)c2ncccc2c1` gave ERb coact inh 2, ERa coact pot 100, Calb biofilm kill 0, Smad3 FoxH1 inh 7 and ERa SRC1 inh -7.
Screening COc1ccc(S(=O)(=O)N2CCN(CC(=O)Nc3ccc(C)c(F)c3)CC2)cc1 returned ERb coact inh 0, ERa coact pot 117, FAK inh -2, Calb biofilm kill 1, Smad3 FoxH1 inh 1 and ERa SRC1 inh -7.
For O=C(NCc1ccc(F)cc1)C1CCC(=O)N1C1CCCCC1 (centres undefined) the results were ERb coact inh -3, ERa coact pot 95, FAK inh -6, Calb biofilm kill 5, Smad3 FoxH1 inh 4 and ERa SRC1 inh -3.
Screening Nc1nc(N)nc(CCCc2nc(N)nc(N)n2)n1 returned Smad3 FoxH1 inh -5.
`COCCn1c(C)cc(C(=O)CSc2nc(C)nc3sc4c(c23)CCC4)c1C` gave ERb coact inh 7, ERa coact pot 370*[fluorescence artefact?], FAK inh -2, Smad3 FoxH1 inh -1 and ERa SRC1 inh -6.
Screening COC(=O)N/N=C(\C)c1ccccc1Br returned ERb coact inh -2, ERa coact pot 117, FAK inh 3, Calb biofilm kill 0, Smad3 FoxH1 inh -14 and ERa SRC1 inh 3.
`O=C(NCC(=O)N(Cc1cccs1)C(C(=O)NC1CCCCC1)c1ccco1)c1ccco1` (centres undefined) gave ERb coact inh -8, ERa coact pot 101, FAK inh -1, Calb biofilm kill 7, Smad3 FoxH1 inh 9 and ERa SRC1 inh -4.
For CN(C)c1ccc(-c2nn3c(-c4ccc(Cl)cc4Cl)nnc3s2)cc1 the results were ERb coact inh 64*[fluorescence artefact?], ERa coact pot 51, Calb biofilm kill 5, Smad3 FoxH1 inh 27 and ERa SRC1 inh 85*[fluorescence artefact?].
Screening Cc1ccc(C=Nc2ccc(N(C)C)cc2)o1 returned ERb coact inh 89*[fluorescence artefact?], ERa coact pot 114, FAK inh 7, Calb biofilm kill 9, Smad3 FoxH1 inh 6 and ERa SRC1 inh 25.
CN(C)Cc1cc(C(C)(C)C)ccc1-c1ccc(C(C)(C)C)cc1CN(C)C was read as Smad3 FoxH1 inh 70*.
Screening O=C(Nc1nc(-c2ccccc2)cs1)c1ccc(Br)o1 returned FAK inh 0.
`O=C1Nc2ccccc2C12OCC1(CO2)COC2(OC1)C(=O)Nc1ccccc12` (centres undefined) gave ERb coact inh 5, ERa coact pot 93, FAK inh -2, Calb biofilm kill -3, Smad3 FoxH1 inh -3 and ERa SRC1 inh 6.
Screening C[C@]12CCC(=O)C=C1CC[C@H]1[C@H]2C(=O)C[C@]2(C)C(CC(=O)O)=CC[C@@H]12 returned Smad3 FoxH1 inh 5.
Screening O=C(O)CC[C@@]1(c2ccccc2)NC(=O)NC1=O returned Smad3 FoxH1 inh -5.
Screening Cc1nc(SCC(=O)NCc2ccco2)c2c3c(sc2n1)CCCC3 returned ERb coact inh 16, ERa coact pot 115, FAK inh 2, Calb biofilm kill 2, Smad3 FoxH1 inh 17 and ERa SRC1 inh 15.
`O=c1c2ccccc2nc2n1CCCCN2` gave ERb coact inh 12, ERa coact pot 82, FAK inh 1, Calb biofilm kill 8, Smad3 FoxH1 inh -1 and ERa SRC1 inh 80*.
`COC(=O)NCc1cc2cc(Cl)ccc2[nH]1` gave ERb coact inh -3, ERa coact pot 100, FAK inh 0, Calb biofilm kill 12, Smad3 FoxH1 inh 6 and ERa SRC1 inh -6.

Compound activity (PubChem BioAssay)
